The list is not random: actives were taken first. Their share in the collection is about 19%.
TGFb inhibitor: qHTS for Inhibitors of TGF-b | HepG2 CAGA-GFP TGF-b/SMAD3 reporter, GFP fluorescence, 18 h; TGF-beta stimulated, 500 pg/mL final | Potency, µM (highest dose often 46.1 µM), hits mostly inhibitors | 410,000 compounds, 1.2% hits | AID 588855, 2011; note: nearly all actives have a fitted effect of over 65% in size
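Inhibition of TGF-beta-driven CAGA-GFP reporter expression in HEPG2 cells is measured by cellular GFP fluorescence after 18 h stimulation with 500 pg/mL recombinant TGF-beta in 1% FBS medium at 37 degrees C.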
HepG2 tox: qHTS for Inhibitors of TGF-b: Cytotox Counterscreen; 410,000 compounds, 0.76% hits; HepG2 CAGA-GFP viability, ATP luminescence, 18 h; Potency, µM (doses to about 46.1 µM), most hits filed as cytotoxic; AID 588856, 2011
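HepG2 CAGA-GFP cells (1000/well, DMEM with 1% FBS) received compound, then TGF-beta at 500 pg/mL final, and were incubated 18 hours at 37 degrees C. Viability was read by CellTiter-Glo luminescence. Media-only wells were set as complete cell-killing and DMSO as no toxicity.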
DT40 TDP1 no CPT: qHTS for Inhibitors of human tyrosyl-DNA phosphodiesterase 1 (TDP1): qHTS in cells in absence of CPT. AID 686978, 2013. 420,000 compounds, 15% hits. DT40 Tdp1-/- hTDP1 cells, no CPT, ATP luminescence, 48 h. Potency, µM (titrated, usually from 46.2 µM), hits mostly inhibitors; note: nearly all actives have a fitted effect of over 55% in size
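Growth of hTDP1-complemented DT40 Tdp1-knockout cells is measured by ATP luminescence after at least 48 hr compound exposure at 37 °C, with DMSO substituting for the 20 nM CPT used in the parallel screen.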
TDP1 inh: qHTS Assay for Inhibitors of Tyrosyl-DNA Phosphodiesterase (TDP1). recombinant TDP1, AlphaScreen DNA substrate cleavage. 350,000 compounds, 0.28% hits. AID 485290, 2010. Potency, µM (titrated, usually from 130 µM), most hits filed as inhibitors; note: nearly all actives have a fitted effect of over 40% in size
Target sequence (Q9NUW8 whole entry, looked up): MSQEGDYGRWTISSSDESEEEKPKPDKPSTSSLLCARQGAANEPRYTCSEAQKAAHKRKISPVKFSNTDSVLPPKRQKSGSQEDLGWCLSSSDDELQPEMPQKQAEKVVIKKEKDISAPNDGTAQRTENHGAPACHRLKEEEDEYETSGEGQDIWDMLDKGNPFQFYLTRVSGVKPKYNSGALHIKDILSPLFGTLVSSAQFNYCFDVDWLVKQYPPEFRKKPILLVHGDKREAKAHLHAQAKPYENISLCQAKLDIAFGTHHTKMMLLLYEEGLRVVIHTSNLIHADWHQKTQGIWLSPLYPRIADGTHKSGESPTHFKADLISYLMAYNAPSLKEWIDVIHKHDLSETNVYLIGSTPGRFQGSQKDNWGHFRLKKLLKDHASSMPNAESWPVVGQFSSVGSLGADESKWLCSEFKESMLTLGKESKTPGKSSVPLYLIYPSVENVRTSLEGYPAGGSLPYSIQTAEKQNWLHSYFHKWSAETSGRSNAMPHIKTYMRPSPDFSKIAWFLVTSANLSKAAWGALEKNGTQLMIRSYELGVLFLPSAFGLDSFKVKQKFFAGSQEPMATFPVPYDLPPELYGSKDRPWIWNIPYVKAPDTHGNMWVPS
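Here, a 5' biotin and 3' phosphotyrosine-FITC DNA oligonucleotide reports Tdp1 activity: intact substrate bridges AlphaScreen beads, while cleavage leaves a 3' phosphate and drops signal. All incubations at room temperature.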
IL-1B inflam inh: qHTS for Inhibitors of Inflammasome Signaling: IL-1-beta AlphaLISA Primary Screen; THP-1 LPS/ATP IL-1B secretion, AlphaLISA, 16 h; active compounds read low; activity change, % at 57.5 µM; 360,000 compounds, 4.7% hits; AID 743279, 2014; in the data active = activity change below about -50%; inconclusive = mostly about -30% to -49%
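Secreted IL-1B measured by AlphaLISA bead assay after 16 h compound exposure of THP-1 cells; compounds (final up to 57.5 uM) added 1 h before LPS (250 ng/mL) and ATP (1.25 mM) stimulation; lower signal means less secretion.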
DT40 TDP1 CPT: qHTS for Inhibitors of human tyrosyl-DNA phosphodiesterase 1 (TDP1): qHTS in cells in presence of CPT; 420,000 compounds, 12% hits; Potency, µM (series often up to 46.2 µM), hits mostly inhibitors; chicken DT40 Tdp1-/-;hTDP1 cells + 20 nM CPT, ATP luminescence, 48 h; note: nearly all actives have a fitted effect of over 55% in size
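Cell growth measured by CellTiter-Glo luminescence after a minimum 48 h, 37 C compound exposure with 20 nM CPT in Tdp1-knockout DT40 cells stably expressing hTDP1, seeded 400/well; qHTS titration format.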
Hits are given with their value; 0 = inactive; ? = inconclusive; - = no result shown; [ ] = another dose, or the depositor's remark. Unless noted, calls come from the whole dose curve; as a rule, active = well fitted curve in the direction sought with a large enough effect; inconclusive = small, poorly fitted or top-dose-only effect, or another doubt; inactive = no such curve, though single readings can be large; an effect the other way counts as inactive or inconclusive.

SMILES	TGFb inhibitor	HepG2 tox	DT40 TDP1 no CPT	TDP1 inh	IL-1B inflam inh	DT40 TDP1 CPT
CC1CC2C3CCC4=CC(=O)C=C[C@@]4(C)[C@]3(F)C(O)C[C@]2(C)[C@]1(O)C(=O)CO (stereo partly drawn)	-	-	0	0	-	?
O=C(Cn1ncc2c([nH]c3ccccc32)c1=O)Nc1ccc(CN2CCCCC2)cc1	0	0	18µM	0	0	?
CCN(CC)CCn1c(SCC(=O)Nc2cccc(OC)c2)nc2c(sc3ccccc32)c1=O	0	0	4.6µM	0	-79	18µM
CCCCSc1nc2c([nH]1)c(=S)n(C)c(=O)n2C	5µM	0	1.2µM	-	0	1.3µM
COC(=O)c1c(NC(=O)CS(=O)(=O)c2ccccc2)sc(C)c1C	0	0	21µM	-	0	?
CCOc1ccc(CCNC(=O)CCCc2nnc3n(CC)c(=O)c4sccc4n23)cc1OCC	?	0	?	0	-	0
CCCCNC(=O)CCc1c(C)nc2nc(-c3cc(OC)cc(OC)c3)nn2c1C	0	0	?	0	0	0
CC1CCCN(c2ccc(C(=O)OCC(=O)N3c4ccccc4Sc4ccccc43)cc2[N+](=O)[O-])C1 (stereo not drawn)	0	0	23µM	0	0	18µM
O=C(COC(=O)c1cc(S(=O)(=O)N2CCOCC2)c(Cl)cc1Cl)NC1CC1	0	0	0	0	-97	0
CCOC(=O)c1c(NC(=O)c2ccco2)sc2c1CCCCC2	0	0	29µM	-	0	29µM
Cn1c(C(=O)N2CCC(C(=O)N3CCOCC3)CC2)cc2sccc21	0	0	0	0	0	0
CCN1CCN(Cc2ccc(NC(=O)c3ccc(C)c(NC(=O)c4cncc(-c5cccs5)c4)c3)cc2C(F)(F)F)CC1	?	10µM	1.6µM	-	-110	2.3µM
Cc1ccc(Cl)cc1NC(=O)CN1C(=O)c2cccc3cccc1c23	0	0	0	0	-	0
CCOc1cc(C2NC(=O)N(C)C(C)=C2[N+](=O)[O-])ccc1OC(C)=O (stereo not drawn)	0	0	0	0	0	0
O=C(COC(=O)CCSc1ccc(F)cc1)NCc1ccc(F)cc1	?	0	0	0	0	?
COc1ccc(C(Cl)=C(c2ccc(OC)cc2)c2ccc(OC)cc2)cc1	0	0	?	0	0	?
CCOc1ccc(CCNC(=O)CCSCc2ccc(Cl)cc2)cc1OCC	0	0	23µM	0	-	?
CC(=O)c1nn(-c2cccc(Br)c2)cc1C(=O)c1ccco1	0	0	0	0	0	0
Cc1c2cnn(CC(=O)N3CCN(c4ccc(F)cc4)CC3)c(=O)c2c(C)n1Cc1ccc(F)cc1	?	0	7.3µM	0	-	23µM
CCN(C(=O)Cn1cnc2onc(-c3ccc(F)cc3)c2c1=O)c1cc(C)ccc1C	0	0	20.6µM	0	-	13µM
CCOc1cc(CN2CCC(N3CCC(C(=O)NC4CC4)CC3)CC2)ccc1O	0	0	?	-	?	?
Cc1nn(C)c2c1c(C(F)(F)F)cc(=O)n2CC(=O)NCCC(C)C	0	0	0	0	-	?
Clc1ccccc1OCCn1cnc2ccccc21	0	0	0	0	0	0
Cc1nn(-c2ccccc2)c(C)c1C(=O)OCc1ccc(C#N)cc1	0	0	?	-	0	?
Cc1nc(NC(C)C)c2oc3ccccc3c2n1	0	0	13µM	0	?	?
SMILES	TGFb inhibitor	HepG2 tox	DT40 TDP1 no CPT	TDP1 inh	IL-1B inflam inh	DT40 TDP1 CPT
CCOC(=O)c1c(NC(=O)c2cccs2)sc2c1CCCC2	0	0	0	-	0	0
CC(=O)N1CCN(S(=O)(=O)c2cccc(C(=O)OCc3ccc(F)cc3)c2)CC1	0	0	18µM	-	0	?
CCN(CC)C(=O)Cn1c(C)c(/C=C/c2cc[n+](C)cc2)c2ccccc21	0	0	?	-	0	?
Fc1ccc(/C=C2\CCCC3=C2NC(=S)NC3c2ccc(F)cc2)cc1 (stereo not drawn)	-	-	-	0	-	-
COC(=O)C1CCN(Cc2ccc3c(c2)CN(C(=O)C(C)N2CCOCC2)CCO3)CC1 (stereo not drawn)	-	-	0	-	-	0
Cc1ccc(OCC(=O)N/N=C\c2ccc(C)o2)c(C)c1	0	0	0	0	0	0
CC(=O)O[C@@H]1[C@@H](O)[C@@H](O)[C@H](Oc2c(-c3ccc(O)cc3)oc3c(CC=C(C)C)c(O)cc(O)c3c2=O)O[C@H]1C	?	0	?	-	0	?
COc1ccc(C(=O)N2CCc3cc(OC)c(OC)cc3C2COc2ccc3c(C)cc(=O)oc3c2)c(OC)c1 (stereo not drawn)	0	0	0	0	-	0
N#Cc1ccc(Oc2ccc(-c3nc4ccccc4nc3-c3ccccc3)cc2)cc1C#N	0	0	18.4µM	0	0	9.2µM
CN1CCN(C2=C(Cl)C(=O)N(Cc3ccccc3)C2=O)CC1	0	0	0	0	0	0
Cc1ccc(NC(=O)CN(Cc2ccco2)Cc2ccccc2O)cc1C	?	0	?	0	-62	?
CC(C(=O)NCCCc1ccccc1)n1cccc1C(=O)c1ccccc1 (stereo not drawn)	0	0	?	0	0	?
CCC(=O)Nc1c(C)cc(C)cc1Cl	0	0	?	0	0	0
COc1ccc(N(CC(=O)Nc2cccc(N(C)S(C)(=O)=O)c2)S(=O)(=O)c2ccc(F)cc2)cc1	?	0	?	0	0	16µM
Cc1ccccc1Cn1nc(C)c(NC(=O)c2noc3c2CCc2ccccc2-3)c1C	?	0	13µM	0	0	21µM
COc1ccc(CC(=O)N(Cc2ccccc2)c2ccccc2)cc1S(=O)(=O)N1CCOCC1	0	0	15µM	0	0	16µM
COc1ccccc1CNC(=O)CCC(=O)N1CC2CCCN2c2ccccc21 (stereo not drawn)	0	0	0	0	-	0
O=C(c1ccccc1NS(=O)(=O)c1ccc(Br)cc1)N1CCOCC1	0	0	0	0	-52.8	0
N#C/C(=C\C=C\c1ccccc1[N+](=O)[O-])C(=O)NCc1ccccc1	13µM	0	6.5µM	-	-102	4.6µM
Cc1ccc(OCCNC(=O)c2ccccc2O)cc1	0	0	?	-	0	?
Cc1ccc(C(C)C)c(OCC(=O)Nc2cccc(NC(=O)c3ccco3)c2)c1	?	0	21µM	0[12.3 µM]	-	?

From PubChem BioAssay
